Assay outcomes as filed in PubChem.
Hits are enriched below; roughly 4.5% of the tested compounds scored in any of these assays.
Gli-Sufu antag: Gli-Sufu pathway antagonists, primary screen, luciferase luminescence, Sufu-KO-LIGHT cells, uHTS | AID 588413, 2011 | 340,000 compounds, 0.74% hits | inhibition, % at 5 µM | Sufu-KO-LIGHT fibroblasts, Gli luciferase reporter luminescence;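 active = inhibition above about 55%, limit read from the data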
Beta cell apopt: inhibitors of cytokine-induced beta cell apoptosis, primary screen, luminescence; 300,000 compounds, 0.8% hits; protection from apoptosis, % (test concentration not listed); AID 435005, 2010; INS-1E cytokine-induced death, ATP luminescence, 48 h; percent of positive-control rescue, neutral wells zero;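 active = Every replicate reaches about 75%, or at least half do and their mean reaches it too, limit read from the data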;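 note: higher means more ATP so stronger rescue from cytokine killing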
Jurkat NFkB inh: inhibitors of induced NF-kB luciferase reporter, primary screen, TCR NF-kB activation inhibitor project, cell-based, luminescence, uHTS; Jurkat, PMA/ionomycin-induced NF-kB luciferase reporter; inhibition, % at 4 µM; 330,000 compounds, 0.53% hits; AID 435003, 2010; in the data active = inhibition above about 50%
Mdm2 MdmX PPI: inhibitors of human Mdm2-MdmX association, primary screen, cell-based, luminescence, split luciferase, SaOS-2, uHTS; Protein Mdm4 (Homo sapiens) + E3 ubiquitin-protein ligase Mdm2 (Homo sapiens), …; SaOS-2 split-luciferase Mdm2/MdmX complementation; inhibition, % at 8 µM; 330,000 compounds, 3% hits; AID 485346, 2010;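 active = inhibition of at least 50% at 8 µM in the primary screen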
Target sequence (O15151 whole entry, looked up): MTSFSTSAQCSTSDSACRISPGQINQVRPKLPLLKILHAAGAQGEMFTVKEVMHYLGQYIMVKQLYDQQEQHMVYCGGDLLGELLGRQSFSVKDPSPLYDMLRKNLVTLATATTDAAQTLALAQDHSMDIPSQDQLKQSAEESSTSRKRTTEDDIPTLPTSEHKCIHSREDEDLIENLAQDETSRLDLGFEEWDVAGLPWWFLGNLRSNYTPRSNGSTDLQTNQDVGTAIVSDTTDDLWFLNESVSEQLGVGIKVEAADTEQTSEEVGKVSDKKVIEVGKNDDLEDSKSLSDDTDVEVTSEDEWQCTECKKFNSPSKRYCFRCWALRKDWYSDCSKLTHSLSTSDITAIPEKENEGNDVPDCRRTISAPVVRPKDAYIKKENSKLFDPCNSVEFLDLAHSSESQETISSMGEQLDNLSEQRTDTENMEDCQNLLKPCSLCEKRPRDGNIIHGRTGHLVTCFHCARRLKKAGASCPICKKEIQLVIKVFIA
Target sequence (Q00987 whole entry, looked up): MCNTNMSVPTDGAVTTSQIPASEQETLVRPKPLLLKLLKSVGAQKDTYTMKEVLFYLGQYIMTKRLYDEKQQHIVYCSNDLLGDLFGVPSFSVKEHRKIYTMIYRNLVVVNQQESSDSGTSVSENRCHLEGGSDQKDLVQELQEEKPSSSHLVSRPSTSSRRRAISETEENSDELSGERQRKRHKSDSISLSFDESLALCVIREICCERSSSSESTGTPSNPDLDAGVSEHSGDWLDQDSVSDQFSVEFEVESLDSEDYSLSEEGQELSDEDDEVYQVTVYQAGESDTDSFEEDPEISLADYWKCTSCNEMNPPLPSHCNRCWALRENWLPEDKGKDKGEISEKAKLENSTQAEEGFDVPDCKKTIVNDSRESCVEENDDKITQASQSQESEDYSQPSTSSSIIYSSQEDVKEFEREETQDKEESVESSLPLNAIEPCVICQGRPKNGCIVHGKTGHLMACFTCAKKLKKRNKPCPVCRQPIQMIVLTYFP
CSC inhib: cancer stem cell viability inhibitors, primary screen, luminescence | cancer stem cell-like cells viability | inhibition, % at 7.5 µM | 300,000 compounds, 1.1% hits; in the data active = inhibition above about 75%; tested in HMLE shEcad cells
697 NFkB inh: inhibitors of PMA/ionomycin-induced NF-kB reporter, 697 cells, primary screen, B-cell NF-kB inhibitor project, cell-based, luminescence, uHTS | 697 B-cell NF-kB luciferase reporter, 16 h | inhibition, % at 4 µM | 330,000 compounds, 0.33% hits; in the data active = inhibition above about 35%
Mdm2-MdmX conf: Mdm2-MdmX complex disruptors, retested hits, confirmation, luminescence, single concentration | 10,000 compounds, 55% hits | shares compounds with Mdm2 MdmX PPI | Mdm2-MdmX binding, luminescent assay | inhibition, % at 8 µM; in the data active = inhibition above about 40%
Full FLuc ctr: full-length luciferase signal inhibition, confirmation, counter-screen for Mdm2/MdmX interaction inhibitor project, cell-based, single concentration, SaOS-2 | shares compounds with Mdm2 MdmX PPI | SaOS-2 full-length luciferase counterscreen, luminescence | inhibition, % at 8 µM | 6,200 compounds, 77% hits;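 active = mean inhibition at 8 µM reaching about 37%, which flags the compound as non-specific, limit read from the data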;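 note: p53-null SaOS-2 cells with luciferase driven by a doxycycline-inducible promoter; compound on cells about two nights before reading with doxycycline added after day one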
Gli antag conf: Gli-SUFU pathway antagonists, confirmation, single concentration, luciferase luminescence, Sufu-KO-LIGHT cells; 2,500 compounds, 40% hits; shares compounds with Gli-Sufu antag; Gli luciferase reporter; inhibition, % at 5 µM; AID 602428, 2012;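 active = mean inhibition at 5 µM reaching about 45%, limit read from the data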
Gli cytotox: cytotoxicity in Sufu-KO-LIGHT cells, confirmation, cytotoxicity control for Gli-SUFU antagonist project, cell-based, ATP luminescence, single concentration; shares compounds with Gli-Sufu antag; cytotoxicity, % at 5 µM; 2,500 compounds, 32% hits;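 active = mean cytotoxicity at 5 µM above about 25%, limit read from the data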;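 note: cells exposed to compound overnight for roughly 16 to 18 hours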
Wnt3a cs: Wnt3a reporter signal inhibition, confirmation, counter-screen for Gli-SUFU antagonist project, Wnt-LIGHT cells, luminescence, single concentration. Wnt3a-driven luciferase reporter. 2,500 compounds, 20% hits. shares compounds with Gli-Sufu antag. inhibition, % at 6.25 µM. AID 651995, 2013;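 active = mean inhibition above about 25%, limit read from the data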
Hits are given with their value; n = inactive; x = no result given.

SMILES | Gli-Sufu antag | Beta cell apopt | Jurkat NFkB inh | Mdm2 MdmX PPI | CSC inhib | 697 NFkB inh | Mdm2-MdmX conf | Full FLuc ctr | Gli antag conf | Gli cytotox | Wnt3a cs
Cc1ccc(C)c(S(=O)(=O)N2CCN(C(=O)CSC(=S)N3CCCC3)CC2)c1 | n | n | n | n | n | n | x | x | x | x | x
C=CCNC(=O)C1CC(=O)N(c2ccc(OCC(=O)Nc3ccc(Cl)cc3)cc2)C1 (stereo not given) | n | x | n | n | n | n | x | x | x | x | x
CCOC(=O)c1c(NC(=O)CN2C(=O)NC3(CCCCC3C)C2=O)sc(C)c1C (stereo not given) | n | n | n | n | n | n | x | x | x | x | x
CCC(/C=C1\Sc2ccc(OC)cc2N1CC)=C\c1sc2ccc(OC)cc2[n+]1CCCS(=O)(=O)[O-] | 70.3 | 102.6 | n | 53.9 | n | n | n | x | 81.7 | 40.3 | n
S=C(Nc1ccc(Br)cc1Cl)N1CCCC1 | n | n | n | n | n | n | x | x | x | x | x
CCCCN1C(=O)/C(=C/C=C2\Oc3ccccc3N2CC)SC1=S | n | x | x | x | x | x | x | x | x | x | x
COc1ccccc1NC(=O)NC(=O)c1ccccc1 | n | n | n | n | n | n | x | x | x | x | x
Cc1ccc(NC(=S)N=Nc2c(O)n(C)c3ccc(S(=O)(=O)N4CCOCC4)cc23)cc1C | n | x | n | 52.0 | n | n | 40.9 | 47.8 | x | x | x
CN(C)c1ccc(C(=O)N2CCN(C(=O)C3CCCO3)CC2)cc1 (stereo not given) | n | n | n | n | n | n | x | x | x | x | x
COc1ccc(OCC(=O)N2CCC3(CC2)CC(=O)c2ccccc2O3)cc1 | n | n | n | n | n | n | x | x | x | x | x
CC(C)c1ccc(-c2nc3ccccc3s2)cc1 | 64.2 | n | n | 87.4 | n | n | 88.5 | n | 82.2 | 72.6 | 105.9
CCOC(=O)c1sc(NC(=O)CSc2nc3c(c(=O)n2-c2ccc(C)cc2)SCC3)c(C(=O)OCC)c1C | n | n | n | 64 | n | n | n | x | x | x | x
O=C(O)c1ccc(N/N=C/c2ccc(-c3ccccc3)cc2)cc1 | n | x | x | x | x | x | x | x | x | x | x
CCCOc1ccc(C(=O)C(CN2CCOCC2)c2ccccc2)cc1 (stereo not given) | n | 79.0 | n | 91.3 | n | n | 84.5 | n | x | x | x
COc1ccc2nc(NC(=O)c3ccccc3C(=O)O)sc2c1 | n | n | n | n | n | n | x | x | x | x | x
C=C(C)[C@@H]1CC[C@]2(C(=O)O)CC[C@]3(C)[C@H](CC[C@@H]4[C@@]5(C)CC[C@H](O)C(C)(C)[C@@H]5CC[C@]43C)[C@@H]12 | n | x | n | 55.0 | 83.5 | n | n | x | x | x | x
Clc1ccc2nc(COc3ccccc3)[nH]c2c1 | n | n | n | n | n | n | x | x | x | x | x
Cc1nc(C(=O)NCc2ccccc2)sc1C1(C)CC(c2cccc([N+](=O)[O-])c2)=NO1 (stereo not given) | n | n | n | 64 | n | n | n | x | x | x | x
Cc1c(C(=O)N(C)Cc2ccccc2)oc2ccc(S(=O)(=O)N3CCCC3)cc12 | n | n | n | n | n | n | x | x | x | x | x
COc1ccc(NC(=O)/C(C#N)=C\c2cc(C)n(-c3ccc4c(c3)OCO4)c2C)cc1 | 64.1 | n | n | 58.4 | n | n | 54.9 | 75.2 | 56.1 | 56.1 | n
O=[N+]([O-])c1nn(-c2ccc3c(c2)OCCO3)n(O)c1=Nc1ccc(Cl)cc1 | 57.2 | n | n | 86.0 | n | n | 92.0 | 50.8 | 59.5 | n | 43.7
O=C(Nc1cccc(NC(=O)c2cccs2)c1)c1ccc2c(c1)OCCO2 | n | n | n | n | x | n | x | x | x | x | x
CC(C)NC(=O)c1nc2c(nnn2Cc2cccc(Cl)c2)c(=O)[nH]1 | x | n | n | n | n | n | x | x | x | x | x
CC1CSC(N(C(=O)c2ccc(S(C)(=O)=O)cc2)c2ccc(Cl)cc2)=N1 (stereo not given) | n | n | n | n | n | n | x | x | x | x | x
COc1ccc(OC)c(/C=C/c2ccc3cccc(O)c3n2)c1 | x | n | n | 93.1 | n | n | n | x | x | x | x
SMILES | Gli-Sufu antag | Beta cell apopt | Jurkat NFkB inh | Mdm2 MdmX PPI | CSC inhib | 697 NFkB inh | Mdm2-MdmX conf | Full FLuc ctr | Gli antag conf | Gli cytotox | Wnt3a cs
CCN(CC)C(=O)CN(c1cc(Cl)ccc1OC)S(C)(=O)=O | n | x | n | n | n | n | x | x | n | n | n
CCCC(=O)NC(c1ccc(Cl)cc1)c1ccc2cccnc2c1O (stereo not given) | 85.8 | 113.0 | n | 78.1 | 105.7 | n | 83.5 | 57.0 | 82.4 | 34.8 | 71.4
C=CCn1c(SCc2c(C)noc2C)nc2sc3c(c2c1=O)CCCC3 | n | n | n | 52 | n | n | 55 | 41 | x | x | x
COc1ccc(-c2ccc(=O)n(CC(=O)Nc3nnc(C(C)C)s3)n2)cc1OC | n | x | n | n | n | n | x | x | x | x | x
Nn1c(SCC(=O)NC2CCS(=O)(=O)C2)nc2scc(-c3ccccc3)c2c1=O (stereo not given) | n | n | n | n | n | n | x | x | n | n | n
COCC(C)n1c(SCc2cc(=O)n3cc(C)ccc3n2)nc2ccccc2c1=O (stereo not given) | n | n | n | 51 | n | n | n | x | x | x | x
COc1cccc(NC(=O)Cn2nnc(C(=O)Nc3cc(Cl)ccc3OC)c2N)c1 | n | n | n | 90.4 | n | n | 49.2 | n | x | x | x
COc1ccc(CN2CCN(CC(O)Cn3c4ccccc4c4ccccc43)CC2)cc1 (stereo not given) | n | n | n | 66 | n | n | n | 79 | x | x | x
O=C(O)CCCNC(=O)CCCNC(=O)C(c1ccccc1)c1ccccc1 | n | x | n | n | x | n | x | x | n | n | n
COc1ccccc1N(C)S(=O)(=O)c1ccc(C(=O)NCc2ccccc2CN2CCCC2)cc1 | n | x | x | x | x | x | x | x | n | n | n
N#CC1=C(N)N2C(=C(C#N)C1c1ccc(Br)cc1)Nc1ccccc12 (stereo not given) | 58.1 | 109.0 | n | 96.4 | 114.1 | n | 95.3 | 53.0 | 82.7 | 37.0 | 66.6
